HPGD block = inhibitors of human 15-hydroxyprostaglandin dehydrogenase (HPGD) | purified HPGD, NADH fluorescence kinetic, PGE2 substrate | Potency, µM, for the others: at the highest dose activity change, negative = inhibition, hits mostly inhibitors | hit rate 4.3% among 150,000; note: potency is the fitted concentration of half-maximal effect
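20 nM HPGD preincubated 15 min at room temperature with compound in 50 mM Tris-HCl pH 8, 0.01% Tween 20. Started with 1 mM NAD+ and 30 uM prostaglandin E2; NADH fluorescence (360/450 nm) read 5 times over 30-s intervals, last minus first.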
ALDH1A1 block = blocks purified human ALDH1A1 activity. AID 1030. Potency, µM (doses to about 75.3 µM), inactives show at the highest dose activity, negative = inhibition, actives largely listed as inhibitors. hit rate 7.3% among 220,000. Purified ALDH1A1, NADH fluorescence, propionaldehyde substrate. P00352;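 note: potency is the fitted concentration of half-maximal effect; plate controls were no enzyme wells and a reference inhibitor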
IMPase inh = membrane-permeable compound that blocks inositol monophosphatase. P97697. inhibition (IP1 accumulation), % at 46.1 µM. 120,000 tested, under 10 active. CHO-M1 cells, IP1 accumulation, HTRF TR-FRET ratio; active = well fitted curve in the direction sought with a large enough effect in the signal ratio, not every such curve was filed as active; inconclusive = small, poorly fitted or top-dose-only effect, or a change in a side signal; inactive = no such curve, though single readings can be large or run the other way; the % refers to the signal ratio;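 note: cells stimulated with carbachol in lithium chloride buffer; plate controls were DMSO basal wells for no effect and reference inhibitor wells for full effect; higher means more IMPase inhibition seen as more IP1 and lower FRET ratio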
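Elevated IP1 in lysates lowers TR-FRET signal (665/620 ratio and 620 channel reported). Cells were CHO-M1, given carbachol (50 uM as added) plus 50mM LiCl, pH 7.4, 30 min, 37C; compounds titrated up to 46 uM; AC50 by Hill equation.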
IMPase Li cell = cell-permeable IMPase inhibitors with lithium potentiation; CHO-M1 cells, IP1 TR-FRET (IP-One), carbachol + lithium; hit rate 0.35% among 210,000; Potency, µM (doses to about 59.4 µM), for inactives: top-dose activity, negative = IMPase inhibition, actives largely listed as inhibitors; AID 1457; active = well fitted curve in the direction sought with a large enough effect; inconclusive = small, poorly fitted or top-dose-only effect, or another doubt; inactive = no such curve, though single readings can be large; an effect the other way counts as inactive or inconclusive;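 note: IP1 builds up when IMPase is blocked and the TR-FRET signal falls; potency is the fitted concentration of half-maximal effect; plate controls were basal vehicle for no effect and high inhibitor control for full effect; nearly all actives have a fitted effect of over 50% in size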
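IP1 accumulation measured by competitive TR-FRET in lysed CHO-M1 cells after 30 min compound exposure at 37C, with a small lithium addition to potentiate weak responses. Hill-equation AC50 from ratio and donor-channel data.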
PNC inhibitor = inhibitors of perinucleolar compartment assembly. PC3M PTB-GFP, PNC prevalence imaging, 16 h; stronger effect = lower value. activity change (PNC), negative = inhibition, % at 10 µM. hit rate 3.1% among 140,000. AID 2417;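 active = readout at or below -70, meaning at least 70% loss of cells showing the perinucleolar compartment, a nuclear body marking cancer cells; inconclusive = readout between -30 and a set limit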;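 note: plate controls were DMSO wells for no effect and camptothecin positive control wells for full effect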
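PC3M cells stably expressing PTB-GFP, 750–1000 cells/well, treated 16 h at 37 °C with compound (23 nl of library stock), in duplicate. After paraformaldehyde fixation and Hoechst stain, imaged at 20x; PNC prevalence scored by image analysis.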
12-hLO inh = blocks human 12-lipoxygenase activity; hit rate 0.12% among 150,000; purified 12-hLO, xylenol orange hydroperoxide absorbance; Potency, µM (titrated, usually from 57.1 µM), for the others: top-dose activity change, negative = inhibition, most hits filed as inhibitors; P18054; active = well fitted curve in the direction sought with a large enough effect; inconclusive = small, poorly fitted or top-dose-only effect, or another doubt; inactive = no such curve, though single readings can be large; an effect the other way counts as inactive or inconclusive; note: potency is the fitted concentration of half-maximal effect; nearly all actives have a fitted effect of over 55% in size
Target sequence (P18054 whole entry, looked up): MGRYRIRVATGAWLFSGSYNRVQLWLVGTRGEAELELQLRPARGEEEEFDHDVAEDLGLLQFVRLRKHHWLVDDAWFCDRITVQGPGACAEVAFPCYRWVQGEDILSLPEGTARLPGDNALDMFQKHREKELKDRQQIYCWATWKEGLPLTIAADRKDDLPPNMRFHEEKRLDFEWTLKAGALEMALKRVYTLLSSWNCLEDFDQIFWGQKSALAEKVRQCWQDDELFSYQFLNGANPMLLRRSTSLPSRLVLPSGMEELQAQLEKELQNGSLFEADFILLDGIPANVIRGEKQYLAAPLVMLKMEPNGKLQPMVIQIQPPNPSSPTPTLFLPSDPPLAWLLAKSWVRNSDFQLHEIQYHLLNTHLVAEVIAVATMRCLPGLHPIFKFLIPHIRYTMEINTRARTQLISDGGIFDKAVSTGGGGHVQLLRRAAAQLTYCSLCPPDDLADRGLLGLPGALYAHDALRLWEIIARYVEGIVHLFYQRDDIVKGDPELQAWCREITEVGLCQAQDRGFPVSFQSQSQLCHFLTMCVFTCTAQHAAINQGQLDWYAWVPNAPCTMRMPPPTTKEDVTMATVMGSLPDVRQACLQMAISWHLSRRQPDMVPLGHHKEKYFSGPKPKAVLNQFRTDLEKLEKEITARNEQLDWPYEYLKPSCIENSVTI
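Lipoxygenase turnover measured by absorbance at 573 and 405 nm after Fe-XO development. Human 12hLO 150 nM, arachidonate 40 uM, pH 7.0 Hepes buffer with detergent; 15 min compound preincubation, 30 min reaction.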
* marks the source's active call; other numbers are inactive results; ? = inconclusive; . = no result given; [ ] = another dose, or the depositor's remark. An excerpt weighted towards active compounds, which were near 11% of everything screened. Unless noted, calls come from the whole dose curve; as a rule, active = well fitted inhibition curve with a large enough effect (not every such curve was filed as active); inconclusive = small, poorly fitted or top-dose-only effect, or another doubt; inactive = no such curve, though single readings can be large or run the other way. Unless noted, % is set by controls: 0 for no effect and ±100 for the full control effect.

SMILES	HPGD block	ALDH1A1 block	IMPase inh	IMPase Li cell	PNC inhibitor	12-hLO inh
CCCCCOC(=O)CSc1nc2sc3c(c2c(=O)n1Cc1ccccc1)CC(C)(CC)OC3 (stereo unspecified)	.	.	3	.	.	.
CCCCCCOC1(c2ccccc2)OC(=O)c2ccccc21 (stereo unspecified)	-11%	6%	14	10%[38.3 µM]	-10	2%
COc1ccccc1/C=C\C(=O)OC[C@@H]1CCCN2CCCC[C@H]12	-23%	?	.	15%	.	.
CC(C(=O)NCC1CCCCC1)N1CCN(S(=O)(=O)c2ccccc2F)CC1 (stereo unspecified)	.	16µM*	.	9%	.	.
COc1ccc(S(=O)(=O)Nc2cc(C(=O)NCCCN3CCOCC3)ccc2N2CCOCC2)cc1	.	?	.	0%	.	.
Cc1cccc(C(=O)n2c(=S)nc3ccccn32)c1	22µM*	10µM*	-8	12%[38.3 µM]	2	-2%
CC1CCN(C(=O)c2ccc(SCc3ccccc3F)c([N+](=O)[O-])c2)CC1	25µM*	?	1	18%	15	-8%
CNc1ncnc2ccc(-c3ccccc3C#N)cc12	.	?	.	-4%	.	.
CS(=O)(=O)Nc1cccc(-c2ccc3ncnc(Nc4ccc(F)cc4)c3c2)c1	?	14%	.	23%	.	-7%
Cn1c(=O)[nH]c(Nc2ccc(F)cc2)c([N+](=O)[O-])c1=O	-29%	-7%	.	-11%	-109*	1%
COc1ccc(/C=N/NC(=O)c2csc(-n3nc(C)cc3C(F)(F)F)n2)cc1	-1%	?	6	-4%	-10	3%
COc1ccccc1OCc1ccc(C(=O)NN)cc1	-1%	14µM*	-2	29%[38.3 µM]	-1	2%
O=C1C=CC(=O)N1c1ccc(OC(F)F)cc1	7.1µM*	0.71µM*	.	-1%	-9	-23%
Cc1ccc(C)n1-c1ccc(C(=O)Nc2ccccc2)cc1	16µM*	28µM*	.	5%	-14	0%
Cc1ccc(N2C(=O)CC(c3c[nH]c4ccccc34)C2=O)cc1 (stereo unspecified)	.	-3%	.	8%	.	.
CCCCCCCC[n+]1cccc(C(=O)N(CC)CC)c1	-8%	4%	.	20%	-124*	-2%
COC(=O)c1ccc(Oc2c(C)oc3cc(OCc4cnn(-c5ccccc5)c4)ccc3c2=O)cc1	-20%	-11%	1	-24%	30	-1%
O=C(N/N=C/c1cc2c3c(c1O)CCCN3CCC2)c1ccccc1O	-30%	-4%	.	14%	-113*	-15%
CN(C)/C=C/C(=O)c1cnc(-c2ccccc2Cl)s1	.	7.1µM*	.	1%	.	.
O=C(CC(c1ccccc1)c1ccccc1)N1CCN(c2ccccn2)CC1	.	3%	.	1%	.	.
C[C@H](CCC(=O)NN)[C@@H]1CC[C@@H]2[C@H]3CC[C@H]4C[C@@H](O)CC[C@@]4(C)[C@@H]3CC[C@]21C	-9%	-8%[13.5 µM]	.	9%	.	-7%[11.4 µM]
O=C1/C(=C\c2ccccn2)SC(=S)N1Nc1ncc(C(F)(F)F)cc1Cl	32µM*	?	-18	8%[38.3 µM]	81	-15%
Cc1cccc(-c2cccc(-c3cc(=O)oc4cc5c(cc34)OCO5)c2)c1	?	?	.	0%	.	3%[0.00818 µM]
CCCC(C1=C(O)CC(C)(C)CC1=O)C1C(=O)CC(C)(C)CC1=O (stereo unspecified)	0%	22µM*	15	9%	-12	2%
COc1ccc(-c2cc([C@H](O)[C@@H]3CCCCN3)c3ccccc3n2)cc1	.	.	.	.	.	-5%[11.4 µM]
CCOc1cc(C(=O)Nc2ccc(-c3nc4cc(Cl)ccc4o3)cc2)cc(OCC)c1OCC	.	.	-9	.	.	.
C=C1c2ccccc2O[C@H](C(=O)OCC)[C@@H]1C1CCCCC1 (tested in a mixture with another compound)	?	?	.	21%	.	-12%[0.00818 µM]
Cc1c(C(=O)OCCOC(C)C)[nH]c2c1C(=O)CC(c1ccco1)C2 (stereo unspecified)	-10%	25µM*	12	10%	-91*	-3%
N[C@@]1(C(=O)O)CCC[C@@H]1C(=O)O	2%	5%[13.5 µM]	.	2%	.	-4%[11.4 µM]
